In PubChem BioAssay (Tox21):
Values without a mark were called inactive. Calls of active or inactive are those of the source. The call rests on the fitted dose curve; in most records, active means well fitted curve in the direction sought with a large enough effect in the repeat runs; inconclusive means weak or mixed curves; inactive means flat fitted curve, though single readings scatter.

test: qHTS assay to test for compound auto fluorescence at 535 nm (green) in HEK293 cells (AID 720680); conditions: green autofluorescence 485/535 nm; series mostly up to 46 µM; fluorescence, % of fluorescein: at the top concentration
From the text: U.S. Tox21 Program National Center for Advancing Translational Sciences [NCATS] NIH Chemical Genomics Center [NCGC] U.S. Environmental Protection Agency [EPA] National Institutes of Environmental Health Sciences [NIEHS] National Toxicology Program [NTP] U.S. Food and Drug Administration [FDA] Tox21 Assay Overview: Compound auto fluorescence often interferes with screening of the compound library against various biological targets and signaling pathways. Some of these compounds may have fluorophoric properties. Such properties may interfere with the assay outputs resulting in false positives and/or negatives. To decrease such complications and ensure the compound activities are relevant in terms of biological response, the Tox21 10K compound library was screened for auto fluorescence. From the fluorophores used as reporter signals in our screening assays, the auto fluorescence equivalencies of compounds against three fluorophores have been evaluated: Triamterene, Fluorescein and Rose Bengal sodium for blue, green and red fluorescence, respectively. The fluorescence intensities were measured using Excitation/Emission wavelengths at 405/460nm, 485/535nm and 540/590nm for blue, green and red labels, respectively. This assay includes the green fluorescence data.
Tox21 Assay Protocol Summary: 2,000 HEK293 cells in 5 uL of culture medium containing 10% dialyzed FBS per well were dispensed into black wall/clear bottom 1536-well plates using a Multidrop Combi Dispenser (Thermo Scientific). The assay plates were incubated for 4-5 hr at 37C to allow cell attachment to the well bottom, followed by the transfer of 23 nL compound or DMSO vehicle by a pintool work station (Kalypsys, San Diego, CA). After the assay plates were incubated overnight at 37C and 5% CO2, fluorescence intensities in the assay plates were measured by an Envision (PerkinElmer, Shelton, CT) plate reader using three labels for measuring blue, green and red fluorescence at […] 460, 535 and 590nm respectively.
On the % scale 0 is the no-effect control and ±100 the full control effect.

Row | Compound | fluorescence, % of fluorescein | Potency
1 | C/C(=C\c1csc(C)n1)[C@@H]1C[C@@H]2O[C@]2(C)CCC[C@H](C)[C@H](O)[C@@H](C)C(=O)C(C)(C)[C@@H](O)CC(=O)O1 | 0.0049% | 
2 | COc1ccc(OC)c(C[C@H](C)N)c1 | -0.0613% [at 95.7 µM] | 
3 | C[C@H]1CC[C@]2(NC1)O[C@H]1C[C@H]3[C@@H]4CC[C@H]5C[C@@H](O)CC[C@]5(C)[C@H]4CC[C@]3(C)[C@H]1[C@@H]2C | -0.0426% | 
4 | C[C@@H](Cc1ccccc1)NCCC(c1ccccc1)c1ccccc1 | -0.0164% [at 18.6 µM] | 
5 | CC[C@H]1[C@@H]2C[C@H]3[C@@H]4N(C)c5ccccc5[C@]45C[C@@H](C2[C@H]5O)N3[C@@H]1O (stereo not given in full) | -0.0163% [at 18.6 µM] | 
6 | CC(C)(C)c1ccc(O)cc1 |  | inactive
7 | C[C@@H]([C@H](O)c1ccccc1)N(C)C | 0.0868% | 
8 | CCC1(c2ccccc2)C(=O)NC(=O)N(C(=O)c2ccccc2)C1=O (stereo not given) | 0.0008% | 
9 | COC(COC(N)=O)C1=C(N2CC2)C(=O)C(C)=C(N2CC2)C1=O (stereo not given) | 0.0254% | 
10 | C[C@]12CC[C@H](OS(=O)(=O)O)CC1=CC[C@@H]1[C@@H]2CC[C@]2(C)C(=O)CC[C@@H]12 | -0.0701% | 
11 | Clc1ccccc1-c1ccccc1Cl | 0.017% [at 95.7 µM] | 
12 | COC(=O)[C@H]1[C@@H](OC(=O)c2ccccc2)C[C@@H]2CC[C@H]1N2C | -0.0262% [at 91.3 µM] | 
13 | C[N+]1([O-])[C@@H]2CC[C@H]1CC(OC(=O)C(CO)c1ccccc1)C2 (stereo not given in full) |  | inactive
14 | C[C@@H](Cc1ccccc1)N(C)C | -0.0154% | 
15 | CC(N)Cc1ccc2c(c1)OCO2 (stereo not given) | -0.0417% | 
16 | CCN1C[C@]2(COC)[C@H](O)C[C@H](OC)[C@@]34[C@@H]5C[C@@]6(O)[C@H](OC(=O)c7ccccc7)[C@@H]5[C@@](OC(C)=O)([C@@H]([C@H](OC)[C@H]23)[C@@H]14)[C@@H](O)[C@@H]6OC | -0.0077% | 
17 | O=C1Nc2ccc(Cl)cc2C(c2ccccc2Cl)=NC1O (stereo not given) | -0.0436% | 
18 | CCC(C)(S(=O)(=O)CC)S(=O)(=O)CC | -0.0099% | 
19 | CCCCCN(C)CCC(O)(P(=O)(O)O)P(=O)(O)O | 0.0752% | 
20 | CC1(C)S[C@@H]2[C@H](N)C(=O)N2[C@H]1C(=O)O | 0.0005% [at 18.6 µM] | 

Row | Compound | fluorescence, % of fluorescein | Potency
21 | CC(C)[C@@]1(NC(=O)[C@@H]2C[C@@H]3c4cccc5[nH]cc(c45)C[C@H]3N(C)C2)O[C@@]2(O)[C@@H]3CCCN3C(=O)[C@H](Cc3ccccc3)N2C1=O |  | inactive
22 | OCC(c1ccc(Cl)cc1)c1ccc(Cl)cc1 | -0.0354% [at 91.3 µM] | 
23 | O=C(CCl)c1ccc(Oc2ccc(C(=O)CCl)cc2)cc1 | 0.151% | 
24 | O=C(NC(=O)c1c(F)cccc1F)Nc1ccc(Cl)c(Oc2ncc(C(F)(F)F)cc2Cl)c1 | 0.0699% | 
25 | OC(c1ccccc1)(c1ccccc1)C1CN2CCC1CC2 (stereo not given) | -0.303% | 
26 | C[C@@H](CO)NC(=O)[C@@H]1C=C2c3cccc4[nH]cc(c34)C[C@H]2N(C)C1 | 0.878% | 
27 | CCCC(=O)OC(C(Cl)(Cl)Cl)P(=O)(OC)OC (stereo not given) | -0.0607% | 
28 | CCCCC[C@@H](O)C1C(=O)OC(C)[C@H](O)/C=C/C=C/C=C/C=C/C=C(\C)C(O)C(O)C(O)C[C@H](O)C[C@H](O)C[C@H](O)C[C@H](O)C[C@@H]1O (stereo not given in full) |  | inactive
29 | O=C1CCO1 | -0.0144% | 
30 | c1ccc(C2(N3CCCC3)CCCCC2)cc1 | 0.329% | 
31 | Clc1ccc(C(Cn2ccnc2)OCc2csc3c(Cl)cccc23)c(Cl)c1 (stereo not given) | -0.0462% [at 18.6 µM] | 
32 | CN1C(=O)CC(=O)N(c2ccccc2)c2cc(Cl)ccc21 | 0.158% | 
33 | CC(C)C[C@H]1C(=O)N2CCC[C@H]2[C@]2(O)O[C@](NC(=O)[C@@H]3C[C@@H]4c5cccc6[nH]cc(c56)C[C@H]4N(C)C3)(C(C)C)C(=O)N12 | 0.426% | 
34 | CCC1(c2cnc[nH]2)Cc2ccccc2C1 |  | inactive
35 | O=C1C[C@@H]2OCC=C3CN4CC[C@]56c7ccccc7N1[C@H]5[C@H]2[C@H]3C[C@H]46 (tested in a mixture with another compound) |  | inactive
36 | Cc1cccc(C(C)c2cnc[nH]2)c1C (stereo not given) | -0.0065% | 
37 | Cc1nnc2n1-c1sc(Br)cc1C(c1ccccc1Cl)=NC2 | 0.149% | 
38 | COc1cc(OC)c(OC)cc1C=O | -0.177% [at 91.3 µM] | 
39 | C[C@@H](N)C(=O)c1ccccc1 | 0.0573% [at 95.7 µM] | 
40 | CCN(CC)/[N+]([O-])=N/O | 0.0026% | 
